# T1: BTN1A1 285-479 SPRY (domain begin residue: 285, domain end residue: 479), Q13410
# T1 chain: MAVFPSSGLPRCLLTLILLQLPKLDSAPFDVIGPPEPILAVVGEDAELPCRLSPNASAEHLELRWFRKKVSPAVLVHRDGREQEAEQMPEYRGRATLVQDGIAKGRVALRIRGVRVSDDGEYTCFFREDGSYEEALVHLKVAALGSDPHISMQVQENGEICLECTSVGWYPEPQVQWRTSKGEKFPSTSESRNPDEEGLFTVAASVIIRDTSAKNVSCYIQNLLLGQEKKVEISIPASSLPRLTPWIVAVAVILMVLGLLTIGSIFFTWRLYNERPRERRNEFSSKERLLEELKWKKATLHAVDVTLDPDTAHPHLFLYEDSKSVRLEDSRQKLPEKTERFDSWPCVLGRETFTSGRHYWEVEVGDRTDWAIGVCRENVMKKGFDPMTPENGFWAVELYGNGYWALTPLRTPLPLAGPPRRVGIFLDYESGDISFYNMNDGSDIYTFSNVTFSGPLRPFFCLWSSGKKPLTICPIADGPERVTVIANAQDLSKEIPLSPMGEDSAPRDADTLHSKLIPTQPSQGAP
# T2: CLTC 1-363 Clathrin_propel+Clathrin-link (domain begin residue: 1, domain end residue: 363), Q00610
# T2 chain: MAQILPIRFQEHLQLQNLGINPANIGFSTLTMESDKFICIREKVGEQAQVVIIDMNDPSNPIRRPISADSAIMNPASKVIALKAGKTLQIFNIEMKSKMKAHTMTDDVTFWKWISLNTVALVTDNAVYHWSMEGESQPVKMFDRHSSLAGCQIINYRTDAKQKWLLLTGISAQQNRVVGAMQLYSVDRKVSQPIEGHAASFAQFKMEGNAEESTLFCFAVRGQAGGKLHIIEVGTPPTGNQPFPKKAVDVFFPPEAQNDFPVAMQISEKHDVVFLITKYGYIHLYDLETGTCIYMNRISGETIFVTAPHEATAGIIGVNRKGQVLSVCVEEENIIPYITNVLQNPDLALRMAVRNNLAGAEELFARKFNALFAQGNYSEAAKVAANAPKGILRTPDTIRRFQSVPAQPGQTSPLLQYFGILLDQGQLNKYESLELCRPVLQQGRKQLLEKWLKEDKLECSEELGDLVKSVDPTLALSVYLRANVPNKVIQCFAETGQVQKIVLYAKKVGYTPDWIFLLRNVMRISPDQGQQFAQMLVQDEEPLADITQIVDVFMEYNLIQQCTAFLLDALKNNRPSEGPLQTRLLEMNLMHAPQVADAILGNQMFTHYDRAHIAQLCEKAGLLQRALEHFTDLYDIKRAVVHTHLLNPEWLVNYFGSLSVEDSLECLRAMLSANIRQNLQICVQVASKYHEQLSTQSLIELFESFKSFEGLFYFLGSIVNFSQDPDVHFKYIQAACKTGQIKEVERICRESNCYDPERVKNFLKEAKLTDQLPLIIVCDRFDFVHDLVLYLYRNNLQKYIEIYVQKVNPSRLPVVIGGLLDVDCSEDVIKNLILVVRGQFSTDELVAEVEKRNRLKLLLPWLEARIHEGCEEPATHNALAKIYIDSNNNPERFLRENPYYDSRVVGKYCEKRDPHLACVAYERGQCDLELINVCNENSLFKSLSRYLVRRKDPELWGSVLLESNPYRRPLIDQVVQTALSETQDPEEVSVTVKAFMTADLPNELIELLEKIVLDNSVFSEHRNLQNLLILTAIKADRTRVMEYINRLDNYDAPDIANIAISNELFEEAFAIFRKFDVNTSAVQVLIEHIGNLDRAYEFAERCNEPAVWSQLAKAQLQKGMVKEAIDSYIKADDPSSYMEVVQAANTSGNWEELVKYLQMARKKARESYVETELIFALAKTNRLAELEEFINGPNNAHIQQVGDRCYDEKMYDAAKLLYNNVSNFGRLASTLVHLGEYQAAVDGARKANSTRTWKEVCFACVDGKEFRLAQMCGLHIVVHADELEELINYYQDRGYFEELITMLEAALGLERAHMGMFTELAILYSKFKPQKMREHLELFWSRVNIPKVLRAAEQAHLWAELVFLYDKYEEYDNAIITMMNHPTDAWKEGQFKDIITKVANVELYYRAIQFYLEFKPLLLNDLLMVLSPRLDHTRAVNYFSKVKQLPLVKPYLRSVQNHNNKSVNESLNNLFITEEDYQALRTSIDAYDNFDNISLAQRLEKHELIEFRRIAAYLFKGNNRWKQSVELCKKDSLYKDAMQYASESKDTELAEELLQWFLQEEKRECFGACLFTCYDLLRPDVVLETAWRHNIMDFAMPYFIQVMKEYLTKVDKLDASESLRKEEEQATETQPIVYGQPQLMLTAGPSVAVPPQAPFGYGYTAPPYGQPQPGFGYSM
# T3: CD2BP2 256-341 GYF (domain begin residue: 256, domain end residue: 341), O95400
# T3 chain: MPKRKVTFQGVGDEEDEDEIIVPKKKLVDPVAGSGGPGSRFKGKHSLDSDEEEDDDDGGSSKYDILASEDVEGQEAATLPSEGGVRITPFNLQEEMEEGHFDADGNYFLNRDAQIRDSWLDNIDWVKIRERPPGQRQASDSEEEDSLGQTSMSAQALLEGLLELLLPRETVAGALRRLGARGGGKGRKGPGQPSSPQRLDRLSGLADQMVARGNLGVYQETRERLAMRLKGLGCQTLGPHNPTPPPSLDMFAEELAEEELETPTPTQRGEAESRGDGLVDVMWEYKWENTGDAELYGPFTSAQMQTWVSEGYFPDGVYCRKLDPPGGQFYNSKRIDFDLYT
# T4: GIGYF2 507-602 GYF (domain begin residue: 507, domain end residue: 602), Q6Y7W6
# T4 chain: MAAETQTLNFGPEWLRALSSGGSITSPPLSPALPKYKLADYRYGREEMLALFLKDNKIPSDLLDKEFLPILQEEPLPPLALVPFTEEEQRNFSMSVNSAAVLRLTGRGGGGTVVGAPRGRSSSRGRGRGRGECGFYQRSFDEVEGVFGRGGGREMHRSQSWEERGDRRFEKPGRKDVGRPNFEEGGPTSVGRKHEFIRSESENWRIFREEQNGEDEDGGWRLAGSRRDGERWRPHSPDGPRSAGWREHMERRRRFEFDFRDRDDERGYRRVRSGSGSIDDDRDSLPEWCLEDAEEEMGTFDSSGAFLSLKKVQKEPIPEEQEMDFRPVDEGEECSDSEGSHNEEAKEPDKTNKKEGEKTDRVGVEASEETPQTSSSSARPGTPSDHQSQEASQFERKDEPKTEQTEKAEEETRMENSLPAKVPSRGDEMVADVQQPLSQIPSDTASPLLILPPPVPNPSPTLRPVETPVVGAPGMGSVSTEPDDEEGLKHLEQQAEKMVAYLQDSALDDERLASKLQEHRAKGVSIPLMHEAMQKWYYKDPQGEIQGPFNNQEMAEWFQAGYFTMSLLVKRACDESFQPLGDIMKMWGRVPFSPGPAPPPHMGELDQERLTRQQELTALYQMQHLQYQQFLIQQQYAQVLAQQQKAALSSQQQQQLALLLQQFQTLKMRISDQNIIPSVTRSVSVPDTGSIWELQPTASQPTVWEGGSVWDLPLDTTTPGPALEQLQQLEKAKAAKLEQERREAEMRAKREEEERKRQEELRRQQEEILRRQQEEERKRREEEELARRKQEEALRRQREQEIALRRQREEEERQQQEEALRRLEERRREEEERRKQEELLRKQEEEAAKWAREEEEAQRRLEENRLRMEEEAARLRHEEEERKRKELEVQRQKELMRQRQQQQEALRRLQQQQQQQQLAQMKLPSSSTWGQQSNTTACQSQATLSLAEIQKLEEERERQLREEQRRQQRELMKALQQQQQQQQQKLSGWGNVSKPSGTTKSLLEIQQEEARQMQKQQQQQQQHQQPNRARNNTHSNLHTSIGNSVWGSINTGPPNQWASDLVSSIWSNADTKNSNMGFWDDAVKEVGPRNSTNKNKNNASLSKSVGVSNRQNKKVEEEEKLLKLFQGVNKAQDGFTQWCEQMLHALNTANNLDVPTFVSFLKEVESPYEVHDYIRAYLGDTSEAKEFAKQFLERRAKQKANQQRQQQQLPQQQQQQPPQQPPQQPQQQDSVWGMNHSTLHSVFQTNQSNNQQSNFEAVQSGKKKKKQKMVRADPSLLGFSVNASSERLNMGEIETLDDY
# T5: CAPN2 513-700 EF-hand_8 (domain begin residue: 513, domain end residue: 700), P17655
# T5 chain: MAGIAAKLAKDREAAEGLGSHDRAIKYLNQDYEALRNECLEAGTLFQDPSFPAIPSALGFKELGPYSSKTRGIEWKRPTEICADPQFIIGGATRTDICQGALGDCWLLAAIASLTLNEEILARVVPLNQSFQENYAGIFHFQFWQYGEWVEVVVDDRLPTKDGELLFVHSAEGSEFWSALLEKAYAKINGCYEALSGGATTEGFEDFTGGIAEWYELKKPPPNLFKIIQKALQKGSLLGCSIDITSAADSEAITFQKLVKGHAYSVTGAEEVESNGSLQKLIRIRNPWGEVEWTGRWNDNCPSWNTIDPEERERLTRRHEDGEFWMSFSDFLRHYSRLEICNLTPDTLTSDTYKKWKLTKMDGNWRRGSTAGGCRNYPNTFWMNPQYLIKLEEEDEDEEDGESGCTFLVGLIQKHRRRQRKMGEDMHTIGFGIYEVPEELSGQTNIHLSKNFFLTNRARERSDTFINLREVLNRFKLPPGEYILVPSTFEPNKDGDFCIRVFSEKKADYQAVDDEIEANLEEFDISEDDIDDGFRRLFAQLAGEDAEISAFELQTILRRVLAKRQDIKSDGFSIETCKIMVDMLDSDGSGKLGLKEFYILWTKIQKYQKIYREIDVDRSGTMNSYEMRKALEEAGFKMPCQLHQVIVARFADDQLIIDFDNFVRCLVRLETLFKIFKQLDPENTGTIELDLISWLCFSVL
# Target: T1, BTN1A1 285-479 SPRY (domain begin …
# Test: phage ELISA signal ratio (GST-PRM binding over GST background); higher = stronger binding of peptide-phage to the PRM
# Experimental: (§1)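 Phage-displayed random hexadecapeptides (Cys-free, flanked by invariant Gly linkers, fused to the M13 P8 major coat protein) were selected over 5 rounds against GST-fused human PRM domains. Individual clones from rounds 4-5 were tested by phage ELISA, and positive clones binding the target but not GST were sequenced. Values are the ELISA signal ratio of target over background (GST); the background signal is given separately.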
row,Binder,phage ELISA signal ratio
1,DVTWWSERAQATLVMM,12.4
2,RDPHWQHKQQMQIVLM,11.1
3,QTWQERQAMMMHMMQW,15.7
4,GWWQSREYYMQDLMAS,5.49

# Target: T2, CLTC 1-363 …
# Test: as above
# Experimental: as §1
row,Binder,phage ELISA signal ratio
1,DLMWWPETELHQGSWS,17.3

# Target: T3, CD2BP2 256-341 GYF (domain begin …
# Test: as above
# Experimental: as §1
row,Binder,phage ELISA signal ratio
1,PPPGYSKWTWSVQERV,14.2
2,EPPGWEVRQPGMVQVQ,16.9
3,QEFMSISYPPGMPQDP,14.4

# Target: CKS1B 1-79 CKS (domain begin residue: 1, domain end residue: 79), P61024
# Sequence (P61024 whole entry): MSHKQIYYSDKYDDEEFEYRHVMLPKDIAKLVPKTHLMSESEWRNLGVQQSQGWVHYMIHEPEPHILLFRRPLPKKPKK
# Test: as above
# Experimental: as §1
row,Binder,phage ELISA signal ratio
1,WDGQAWHLSDPYLWEM,17.9
2,IDYESIFYEGMHWHTL,22.1
3,NSMSYMDIVWHSFDTI,19.2

# Target: T4, GIGYF2 507-602 GYF (domain begin …
# Test: as above
# Experimental: as §1
row,Binder,phage ELISA signal ratio
1,EPPGWEVRQPGMVQVQ,17.5

# Target: CBX3 109-173 Chromo_shadow (domain begin residue: 109, domain end residue: 173), Q13185
# Sequence (Q13185 whole entry): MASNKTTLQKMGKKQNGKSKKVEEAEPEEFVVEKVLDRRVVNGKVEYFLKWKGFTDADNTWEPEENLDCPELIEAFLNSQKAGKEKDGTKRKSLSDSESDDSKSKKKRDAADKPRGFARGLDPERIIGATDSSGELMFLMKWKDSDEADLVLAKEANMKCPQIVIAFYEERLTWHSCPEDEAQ
# Test: as above
# Experimental: as §1
row,Binder,phage ELISA signal ratio
1,HDVWASSWNWDDFRLN,12.7
2,IQKWMNFDDFATAVFH,11.5
3,WIENWSVSPWDLTNPF,4.99

# Target: T5, CAPN2 513-700 EF-hand_8 (domain begin …
# Test: as above
# Experimental: as §1
row,Binder,phage ELISA signal ratio
1,GDWEWVERWLEMHLLE,12.6
